Measurements reported in PubChem BioAssay (EPA / NIEHS).
Values joined by “and” are separate entries in the source; they are usually repeats but may differ in a detail not shown here. Equal values may be shown once. Records with an inconclusive call do not appear. Active and inactive are the calls of the source. The calls were made as follows: active = hit-call score of the fitted dose curve at least 0.9, where 1 is the maximum; inconclusive = response in the unintended direction; inactive = score below 0.9.

experiment: TOX21_p53_BLA_p4_viability: Viability Assessment in the Tox21 HCT-116 p53 Agonism Beta-lactamase Assay, Phase 4 (AID 2283597);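 also: hits lower the luminescence signal meaning cytotoxicity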
Excerpt: TOX21_p53_BLA_p4 is a cell-based, single-readout assay that uses HCT116, a human intestinal cell line, […] in a 1536-well plate.TOX21_p53_BLA_p4_viability is an assay readout measuring cellular ATP content and detected with CellTiter-Glo Luciferase-coupled ATP quantitation.TOX21_p53_BLA_p4_viability used a type of viability reporter where loss-of-signal activity can be used to understand changes in the cell viability. Furthermore, this assay endpoint can be referred to as a secondary readout, because this assay has produced multiple assay endpoints where this one serves a viability function. To generalize the intended target to other relatable targets, this assay endpoint is annotated to the cell cycle intended target family, where the subfamily is cytotoxicity.
Thawing Method: Place 14 mL of pre-warmed thaw medium into a 15 mL of conical tub. Remove the vial of cells to be thawed from liquid nitrogen and thaw rapidly by placing at 37C in a water bath with gentle agitation for 1-2 minutes. Decontaminate the vial by wiping with 70% ethanol before opening in a biological safety cabinet. Transfer the vial contents drop-wise into 14 mL of thaw medium in a sterile 15-mL conical tub. Centrifuge cells at 900 rpm for 4 minutes and resuspend in thaw medium. Transfer contents to the T75 tissue culture flask containing Thaw Medium and place flask in a humidified 37C/5% CO2 incubator. Switch to growth medium at first passage.Propagation Method: Aspirate medium, rinse once in DPBS, add 0.25% Trypsin/EDTA and swirl to coat the cell evenly. Add an equal volume of Growth Medium to inactivate Trypsin after 2-3 minutes incubation at 37C. Centrifuge cells at 900 rpm for 4 minutes and resuspend in growth medium. Cell should be passage or fed at least twice a week.Assay Protocol: Harvest cells from culture in growth medium and resuspend in assay medium. 2.2 Dispense 4000 cells/5 uL/well into 1536-well black/clear bottom plates using a Multidrop dispenser. After the cells were incubated at 37C for 5 hours, 23 nL of compounds dissolved in DMSO were transferred to the assay plate by a PinTool resulting in a 217-fold dilution. Incubate the plates for 16 hours at 37C, 5% CO2. Add 1 uL of 6X LiveBLAzer FRET B/G (CCF4-AM) Substrate Mixture to each well using a BioRAPTR dispenser and incubate the plates at room temperature for 2 hours. Measure fluorescence intensity at 460 and 530 nm emission and 405 nm excitation by an Envision detector. Data is expressed as the ratio of 460nm/530nm emissions. Add 4 uL of Cell-titer Glo to each well using BioRAPTR and incubate the plates at room temperature for […]. For cell viability readout that measures cytotoxicity, 4 ul/well of CellTiter-Glo reagent was added into the assay plates using a Flying Reagent Dispenser. After 30 min incubation at room temperature, the luminescence intensity in the plates was measured using a ViewLux plate reader.

| Compound | outcome | AC50 |
| --- | --- | --- |
| C#CCN1CC(=O)N(COC(=O)C2C(C=C(C)C)C2(C)C)C1=O (stereo not given) | inactive | – |
| CCCC[N+](CCCC)(CCCC)CCCC | inactive | – |
| CC(=O)[C@H]1CC[C@H]2[C@@H]3CC[C@H]4C[C@](C)(O)CC[C@]4(C)[C@H]3CC[C@]12C | inactive | – |
| C#C[C@]1(O)C=C[C@H]2[C@@H]3CCC4=CC(=O)CC[C@@H]4[C@H]3CC[C@@]21CC | inactive | – |
| COC(=O)c1ccc(CBr)cc1 | inactive | – |
| II | inactive | – |
| c1ccc(C2(c3ccccc3)CC2C2=NCCN2)cc1 (stereo not given) | inactive | – |
| C[C@@H]1CC[C@H]2[C@@H](C)C(=O)O[C@@H]3O[C@@]4(C)CC[C@@H]1[C@]32OO4 | inactive | – |
| CCCSc1cc(OC)c(CCN)cc1OC | inactive | – |
| [Cl-].[Cl-].[Sn+2] | inactive | – |
| CC[n+]1c(-c2ccccc2)c2cc(N)ccc2c2ccc(N)cc21 | inactive | – |
| N#Cc1cc(I)c(O)c(I)c1 | inactive | – |
| [Cl-].[Cl-].[Cl-].[Fe+3] | inactive | – |
| CCC(=O)O[C@](Cc1ccccc1)(c1ccccc1)[C@H](C)CN(C)C | inactive | – |
| CCCCCc1cc(O)cc(O)c1 | inactive | – |
| C#C[C@]1(OC(=O)CCCCCC)CC[C@H]2[C@@H]3CCC4=CC(=O)CC[C@@H]4[C@H]3CC[C@@]21C | inactive | – |
| C[C@]12CC[C@H]3[C@@H](CC=C4C[C@@H](O)CC[C@@]43C)[C@@H]1CC[C@@H]2O | inactive | – |
| COc1cc(CC(C)N)cc2c1OCO2 (stereo not given) | inactive | – |
| Oc1cc[c]([Hg][Cl])cc1 | – | 20.4 µM (active) and 9.85 µM (active) |
| C(COCC1CO1)OCC1CO1 (stereo not given) | inactive | – |

| Compound | outcome | AC50 |
| --- | --- | --- |
| Cc1nnc2n1-c1ccc(Cl)cc1C(c1ccccc1Cl)=NC2 | inactive | – |
| CC(=O)CC(c1ccc(Cl)cc1)c1c(O)c2ccccc2oc1=O (stereo not given) | inactive | – |
| Oc1ccc(C2(c3ccc(O)cc3)CCCCC2)cc1 | – | 46.3 µM (active) |
| COc1cc(N)c(Cl)cc1C(=O)NC1CN2CCC1CC2 (stereo not given) | inactive | – |
| Cc1cc(OC(=O)N(C)C)nn1C(=O)N(C)C | inactive | – |
| Clc1ccc(-c2ccc(Cl)c(Cl)c2Cl)c(Cl)c1Cl | inactive | – |
| C[C@]12CC[C@H](O)C[C@H]1CC[C@@H]1[C@@H]2CC[C@]2(C)[C@@H](c3ccc(=O)oc3)C[C@H]3O[C@]132 | – | 1.23 µM (active) |
| CC(C)=CCN1CC[C@]2(C)c3cc(O)ccc3C[C@H]1[C@H]2C | inactive | – |
| COC(=O)[C@]12CCC(C)(C)C[C@H]1[C@H]1C(=O)C=C3[C@@]4(C)C=C(C#N)C(=O)C(C)(C)[C@@H]4CC[C@@]3(C)[C@]1(C)CC2 | – | 1.99 µM (active) |
| CNC(=O)Oc1ccccc1C(=O)Nc1ccccc1 | inactive | – |
| CC1N=C(N)OC1c1ccccc1 (stereo not given) | – | 26 µM (active) |
| C=C[C@H]1CN2CC[C@H]1C[C@@H]2[C@@H](O)c1ccnc2ccccc12 | inactive | – |
| c1coc(-c2nc3ccccc3[nH]2)c1 | inactive | – |
| O=C(Cl)CCl | inactive | – |
| CCCC[P+](CC)(CCCC)CCCC (tested in a mixture with another compound) | inactive | – |
| CN(C)N | inactive | – |
| C=CCSSCC=C | inactive | – |
| COc1ccc2c3c1O[C@H]1[C@@H](O)C=C[C@H]4[C@@H](C2)NCC[C@@]341 | inactive | – |
| CCc1cc(OC)c(C[C@@H](C)N)cc1OC | inactive | – |
| Oc1ccc(C(=C(Cl)Cl)c2ccc(O)cc2)cc1 | – | 77.7 µM (active) |
